# Hit rate of the full screen: of about 310,000 compounds, about 14,000 (4.5%) showed an effect of 50% or more. Effects have a minus sign here. The sample holds strong results, similar compounds and a random draw of the others, so the mix is not that of the screen.
# Biological target: human ether-à-go-go-related gene (hERG) potassium channel (human, UniProt Q12809)
# Experiment: primary screen, population patch clamp on CHO cells stably expressing hERG; higher = less effect of the substance
# 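Also: peak tail current of the secondary pulse compared with the same well before compound.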
# Chain of human ether-à-go-go-related gene (hERG) potassium channel (Q12809 whole entry, looked up): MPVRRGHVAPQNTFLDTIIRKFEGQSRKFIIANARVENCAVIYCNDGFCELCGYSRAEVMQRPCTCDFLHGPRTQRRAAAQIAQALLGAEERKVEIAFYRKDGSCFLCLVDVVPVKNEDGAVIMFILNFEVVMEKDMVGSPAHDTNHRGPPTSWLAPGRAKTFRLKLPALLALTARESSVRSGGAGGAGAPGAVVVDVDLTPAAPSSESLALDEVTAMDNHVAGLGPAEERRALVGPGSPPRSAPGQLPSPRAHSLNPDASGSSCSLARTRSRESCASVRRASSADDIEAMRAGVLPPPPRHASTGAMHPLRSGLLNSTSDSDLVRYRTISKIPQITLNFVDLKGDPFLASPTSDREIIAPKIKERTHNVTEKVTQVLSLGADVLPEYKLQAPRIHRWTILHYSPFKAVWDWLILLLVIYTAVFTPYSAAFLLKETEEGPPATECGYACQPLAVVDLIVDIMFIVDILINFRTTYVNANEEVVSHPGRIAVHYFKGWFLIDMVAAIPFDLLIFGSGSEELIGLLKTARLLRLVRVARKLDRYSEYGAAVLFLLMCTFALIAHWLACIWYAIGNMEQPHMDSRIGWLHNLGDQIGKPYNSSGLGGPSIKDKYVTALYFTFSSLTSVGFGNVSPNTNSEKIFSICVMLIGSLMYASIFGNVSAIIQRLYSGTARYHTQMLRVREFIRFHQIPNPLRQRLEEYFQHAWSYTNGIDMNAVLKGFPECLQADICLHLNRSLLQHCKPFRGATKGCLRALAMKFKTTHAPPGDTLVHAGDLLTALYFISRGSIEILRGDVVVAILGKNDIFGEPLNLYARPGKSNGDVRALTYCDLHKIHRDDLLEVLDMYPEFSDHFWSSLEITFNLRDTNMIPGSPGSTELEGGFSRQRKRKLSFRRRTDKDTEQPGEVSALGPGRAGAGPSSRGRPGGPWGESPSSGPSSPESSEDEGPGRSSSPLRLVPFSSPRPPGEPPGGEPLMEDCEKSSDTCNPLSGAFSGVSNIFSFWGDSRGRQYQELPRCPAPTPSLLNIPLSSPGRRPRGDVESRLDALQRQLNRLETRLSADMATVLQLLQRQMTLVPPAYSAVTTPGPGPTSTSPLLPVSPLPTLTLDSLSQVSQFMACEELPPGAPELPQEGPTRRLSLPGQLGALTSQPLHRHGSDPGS
row,Compound,"hERG current change (%, negative = inhibition) at 10uM"
1,CC(NS(=O)(=O)c1ccccc1)C(c1cccs1)N1CCN(C)CC1 (stereo not drawn),5.5%
2,O=C(Nc1ccccc1N1CCOCC1)c1ccc2c(c1)C(=O)N(Cc1ccncc1)C2=O,-58.8%
3,CN(c1ccccc1)S(=O)(=O)c1ccc(Cl)c(C(=O)NC2=NCCS2)c1,9.14%
4,Cc1ccc(/C=C(\NC(=O)c2ccccc2)C(=O)OCc2ccccc2)cc1,10.3%
5,CN1CCN(Cc2cccc(Oc3ccccc3)c2)CC1,-28.2%
6,O=C(Nc1ccc(Br)cc1)c1cccc(OC(=S)N2CCOCC2)c1,17%
7,CCC(=O)OCc1c(C(F)(F)F)nn(C)c1Sc1ccc(F)cc1,-8.79%
8,CCNc1nc(NCC)n2c(SCC(=O)Nc3ccccc3Cl)nnc2n1,11%
9,COCCNC(=O)Cn1nc(-c2ccc(Cl)cc2)c2ccccc2c1=O,8.83%
10,O=C(NC1CCCCCC1)C1CCN(S(=O)(=O)c2ccc(F)cc2)CC1,0.579%
11,Cc1csc(NC(=O)CSc2nnc(-c3ccncc3)n2C)n1,-17.5%
12,O=C(O)C1=C[C@@H](C2CCCCC2)C[C@@H](OCCCCO)O1,9.42%
13,O=C(O)C1CCCCC1C(=O)NCCCN1CCOCC1 (stereo not drawn),-1.05%
14,Oc1c(Br)cc(/C=N/Nc2nncc3ccccc23)cc1Br,27.8%
15,O=C(COC(=O)c1ccccc1C(=O)c1ccccc1)NCCc1ccc(Cl)cc1Cl,-31.9%
16,Cc1cccc(C)c1NC(=O)C(c1ccccc1)N1CCN(C(=O)c2ccco2)CC1 (stereo not drawn),-22.8%
17,CCOC(=O)N1CCN(CCC(=O)Nc2ccc(OC(F)(F)F)cc2)CC1,-63.3%
18,CCOC(=O)C1(Cc2ccccc2C(F)(F)F)CCN(C2CCC2)CC1,-36.6%
19,Cc1ccccc1N=C/C=C1\N(C)c2ccccc2C1(C)C,-70.7%
20,COc1cccc2c1OCC(CN1CCN(Cc3ccccc3)C(CCO)C1)=C2 (stereo not drawn),-47.6%
21,Cc1c(C)n(C)c2ccc(C(=O)NCCCN3CCN(C)CC3)cc12,14.9%

row,Compound,"hERG current change (%, negative = inhibition) at 10uM"
1,CCCCOC(=O)c1ccc(NC(=O)CSCc2n[nH]c(=O)[nH]2)cc1,1.91%
2,COc1ccc(-n2cnc3cc(NS(=O)(=O)c4ccccc4)ccc32)cc1,7.83%
3,O=C(CNC1CCCCCC1)Nc1ccc(S(=O)(=O)NC2CC2)cc1,1.98%
4,CCOC(=O)c1[nH]c(C)c(C(=O)N2CCN(c3ccccc3)CC2)c1C,-13.2%
5,CCc1ccc(-c2cc(C(=O)NCCCn3ccnc3)c3ccccc3n2)s1,-73.6%
6,COc1ccccc1-n1c(SCC(=O)Nc2cccc3ccccc23)nc(O)cc1=O,5.56%
7,COc1ccc2c(C)c(CCC(=O)NC3CC3)c(=O)oc2c1C,14.4%
8,Cc1cccc(OCc2n[nH]c(=S)n2Cc2ccccc2)c1,11.8%
9,CCOc1ccc(C)cc1S(=O)(=O)n1ccc(C)n1,4.82%
10,O=C(Nc1ccc(Cl)cn1)c1cccc(S(=O)(=O)N2CCOCC2)c1,-65.4%
11,CCOC(=O)N1CCN(C(=O)c2cc3cc(Br)ccc3oc2=O)CC1,-17.7%
12,Cc1ccc(NC(=O)C2C3C=CC4(O3)C2C(=O)N(CCCN2CCCCC2)C4C(=O)NC2CCCCC2)cc1Cl (stereo not drawn),16.3%
13,CCOC(=O)c1cc(-c2ccccc2)nn1Cc1cc(C)no1,-4.06%
14,CN(CCN1CCOCC1)C(=O)CC1C(=O)NCCN1Cc1ccccc1F (stereo not drawn),12%
15,CN(C)CCNc1nc(S(=O)(=O)c2ccccc2)c(Cl)s1,-56.2%
16,Cc1ccc(-c2nnc(SCC#CCOC(=O)c3cccs3)o2)cc1,14.3%
17,Cc1cccc(-c2noc(CNC(=O)COc3ccccc3C)n2)c1,-1.88%
18,Cc1cccc(CN2C(=O)[C@@H]3Cc4c([nH]c5ccccc45)C(C)(C)N3C2=O)c1,-0.614%
19,CCN(CC)S(=O)(=O)c1ccc2c(c1)nc(SCC(=O)N(C)C1CCS(=O)(=O)C1)n2CC (stereo not drawn),6.94%
20,CCc1ccc2[nH]c(=O)c(C(c3nnnn3CCOC)N3CCN(c4ccccc4)CC3)cc2c1 (stereo not drawn),-11.6%
21,CN1CCN(c2ccc([N+](=O)[O-])c3cccnc23)CC1,-41.5%

# — article PMC4336329 (PLoS ONE, 2015)
